Measured values: PubChem BioAssay
Calls of active or inactive are those of the source. The rule behind the calls is not given here.

Each compound was assayed against Pantothenate synthetase (Mycobacterium tuberculosis (strain ATCC 25618 / H37Rv)) (UniProt P9WIL5) (assay: Recombinant Mtb pantothenate synthetase (PanC) inhibitors, coupled enzyme, confirmatory (AID 375;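 note: 0% = full reaction with vehicle and 100% = no enzyme background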)). Conditions: coupled enzyme assay; at 10 µM, stronger effect = higher value.
Pantothenate synthetase (Mycobacterium tuberculosis (strain ATCC 25618 / H37Rv)), sequence (P9WIL5 whole entry, looked up): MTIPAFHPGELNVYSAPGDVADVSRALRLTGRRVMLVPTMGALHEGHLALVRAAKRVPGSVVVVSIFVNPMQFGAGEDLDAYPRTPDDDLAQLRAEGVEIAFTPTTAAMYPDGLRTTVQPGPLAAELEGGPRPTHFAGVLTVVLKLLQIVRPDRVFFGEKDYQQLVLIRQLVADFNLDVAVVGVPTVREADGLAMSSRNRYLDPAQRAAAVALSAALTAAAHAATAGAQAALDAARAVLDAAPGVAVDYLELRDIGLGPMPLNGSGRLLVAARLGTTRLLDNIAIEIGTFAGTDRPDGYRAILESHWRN

| SMILES | inhibition |
| --- | --- |
| CC1CCN(C(=O)Cn2c(=O)oc3ccccc32)CC1 | 0% (inactive) |
| Cc1c(Cc2ccccc2)sc(N)c1C(N)=O | 0% (inactive) |
| COc1cccc(NC(=O)COC(=O)c2cccnc2)c1 | 0% (inactive) |
| O=C(NC12CC3CC(CC(C3)C1)C2)N1CCN(C(=O)C2CCCO2)CC1 (stereo not given) | 7% (inactive) |
| COc1ccc2c(c1)CCc1c(C(=O)N3CC4(C)CC3CC(C)(C)C4)noc1-2 (stereo not given) | 0% (inactive) |
| O=C(CSc1nnc(-c2ccccc2)c(-c2ccccc2)n1)N1CCOCC1 | 0% (inactive) |
| CC(=O)NC1=NC(=O)/C(=C/N2CCCCC2)S1 | 8% (inactive) |
| COc1ccc(S(=O)(=O)NC(C)C(=O)Nc2cccc(C(C)=O)c2)cc1 (stereo not given) | 0% (inactive) |
| Cc1ccc(-c2nnc(SCC(=O)N3CC(C)CC(C)C3)o2)cc1C (stereo not given) | 0% (inactive) |
| O=C1NC(c2ccccc2)(C(F)(F)F)SC2=NCCCN12 (stereo not given) | 0% (inactive) |
| CCOC(=O)N1CCC(N(C(=O)Nc2cccc(OC)c2)C(C)CC)CC1 (stereo not given) | 0% (inactive) |
| COc1ccc(CC(NC(C)=O)C(=O)NC2CCN(c3nc(C)cc(C)c3C#N)CC2)c(OC)c1 (stereo not given) | 0% (inactive) |
| CC(=O)c1ccccc1NS(=O)(=O)c1c(C)nn(-c2ccccc2)c1C | 0% (inactive) |
| Cc1cc(C)n2nc(S(=O)(=O)N(C)Cc3ccccc3)nc2n1 | 0% (inactive) |
| O=C(O)c1ccc(CSc2ncn[nH]2)cc1 | 1% (inactive) |
| COC(=O)CCC(=O)Nc1cccc(Cl)c1 | 0% (inactive) |
| CC(C)C[C@H]1C(=O)N2CCC[C@H]2[C@]2(O)O[C@](NC(=O)[C@@H]3C=C4c5cccc6[nH]c(Br)c(c56)CC4N(C)C3)(C(C)C)C(=O)N12 (stereo not given in full) | 4% (inactive) |
| O=C(NCC1CCCO1)c1cccc(N2C(=O)C3C4C=CC(C4)C3C2=O)c1 (stereo not given) | 11% (inactive) |
| CCN(Cc1nc2ccccc2c(=O)[nH]1)Cc1cc(=O)oc2cc(C)c(C)cc12 | 0% (inactive) |
| Cc1cc(NC(=O)COc2cccc(Oc3ccccc3)c2)no1 | 8% (inactive) |

| SMILES | inhibition |
| --- | --- |
| CCS(=O)(=O)N1CCC(C(=O)NCc2cccs2)CC1 | 2% (inactive) |
| COC(=O)c1[nH]c2ccc(F)cc2c1NS(=O)(=O)c1ccc(OC)cc1OC | 14% (inactive) |
| O=c1[nH]c2c(s1)C(c1ccco1)C1C3CCC(C3)C1S2 (stereo not given) | 0% (inactive) |
| O=C(Nc1nc(-c2ccccc2)cs1)C1CCCCN1S(=O)(=O)c1ccccc1 (stereo not given) | 1% (inactive) |
| CS(=O)(=O)N(CC(=O)Nc1cccc(F)c1)Cc1ccccc1 | 0% (inactive) |
| CN1CCN(CCCNC(=O)C2CC(=O)N(C3CCCCC3)C2)CC1 (stereo not given) | 4% (inactive) |
| COc1cc(CO)cc(-c2cc(CO)cc(OC)c2OC)c1OC | 0% (inactive) |
| CNC(=O)Oc1ccc2c(c1)[C@]1(C)CCN(C)[C@@H]1N2C | 4% (inactive) |
| CCN(CC)c1ccc(NC(=O)c2nc3nc(C)cc(C(F)F)n3n2)cc1 | 0% (inactive) |
| O=C1c2cccnc2C(O)N1Cc1ccc(F)cc1 (stereo not given) | 9% (inactive) |
| CC12CN3CCN(CC(C3)C1(O)CN1CCCCC1)C2 (stereo not given) | 0% (inactive) |
| CNC(=O)c1ccc(N(Cc2ccccc2C)S(C)(=O)=O)cc1 | 7% (inactive) |
| CCOC(=O)CNC(=O)Nc1ccccc1C(=O)OC | 6% (inactive) |
| O=C(C1=C(O)C(=O)N(c2ncccn2)C1c1cccc(Cl)c1)c1ccco1 (stereo not given) | 0% (inactive) |
| CC(=O)Nc1ccc(S(=O)(=O)Nc2nc3c(s2)CCCC3)cc1 | 2% (inactive) |
| CCN(CC(=O)NC(=O)NCc1ccco1)Cc1nc2ccccc2c(=O)[nH]1 | 0% (inactive) |
| COc1ccc(OC)c(S(=O)(=O)Nc2ccccc2SC)c1 | 3% (inactive) |
| O=c1ccc2cc3c([nH]c4ccc(Br)cc43)oc-2c1O | 0% (inactive) |
| Cc1cnc(NC(=O)CSc2nnc(COc3c(C)cccc3C)o2)s1 | 8% (inactive) |
| Cn1nnnc1SCSc1nnnn1C | 1% (inactive) |
